High-throughput results deposited in PubChem by National Center for Advancing Translational Sciences (NCATS).
In the library only some 5.7% were active in any assay of this set; here they are far more common.
HEK293 tox = cytotoxicity in counter-screen for GLP-1R inverse agonists; HEK293 cAMP-luciferase reporter cells, luminescence, 24 h; Potency, µM (top dose mostly 38.3 µM), without a hit: at the highest dose activity change, negative = inhibition, usual class: inhibitors; 410,000 compounds, 0.13% hits; AID 624418;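 further: loss of luciferase light is scored as toxicity; potency means the concentration at half of the fitted maximal effect; on the % scale 0 is the no-effect control and ±100 the full control effect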
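Cells in DMEM/10% Nu serum/1% pen-strep, 1536-well format. Pre-incubated 12 h, dosed with 23 nL compound, incubated a further 24 h. Luciferase detection, 12 min at room temp, luminescence.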
GLP-1R inv ag = inverse agonists of human GLP-1 receptor; P43220; HEK293 GLP-1R CRE-luciferase, luminescence, 24 h; GLP-1R form is constitutively active; Potency, µM (highest dose often 38.3 µM), for the others: at the highest dose activity change, negative = inhibition, hits mostly inhibitors; 410,000 compounds, 1.6% hits; AID 624417; further: potency means the concentration at half of the fitted maximal effect; on the % scale 0 is the no-effect control and ±100 the full control effect; nearly all actives have a fitted effect of over 55% in size
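Luminescence readout: a drop in cAMP-driven luciferase signal flags inverse agonism at a constitutively active GLP-1R stably expressed in HEK293. Compound exposure lasted 24 hr at 37 deg C, 5% CO2.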
ClpP mod = qHTS Assay for Activators of ClpP; ATP-dependent Clp protease proteolytic subunit (Bacillus subtilis (strain 168)), P80244; purified B. subtilis ClpP, FRET peptide cleavage, 20 min; Potency, µM (titrated, usually from 57.5 µM), inactives show at the top dose activity change, negative = active; 340,000 compounds, 1.9% hits; active means well fitted falling curve with a large enough effect; inconclusive means small, poorly fitted or top-dose-only effect; inactive means no such curve, though single readings can be large or run the other way; further: potency means the concentration at half of the fitted maximal effect; the source files actives as falling curves though it sought activators and does not explain the sign; nearly all actives have a fitted effect of over 65% in size
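Purified B. subtilis ClpP, 10 microg/mL final in Tris/HCl pH8 with KCl, BSA, glycerol and Tween-20, cleaved an Abz/nitrotyrosine-quenched decapeptide. Fluorescence (ex 320, em 430) was read at 0 and 20 min at room temperature. Delta was normalized to 5.8 microM ADEP and DMSO/no-enzyme controls.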
DRD3 antagonist = D3 dopamine receptor (human) antagonism. D3R cells, DiscoveRx beta-arrestin luminescence, antagonist mode; active compounds read low. max response, negative = inhibition, %. 360,000 compounds, 2.5% hits; in the data active means max response below about -50%; inconclusive means no clear call, values can overlap the other calls; further: on the % scale 0 is the no-effect control and ±100 the full control effect
Target sequence (P35462 whole entry, looked up): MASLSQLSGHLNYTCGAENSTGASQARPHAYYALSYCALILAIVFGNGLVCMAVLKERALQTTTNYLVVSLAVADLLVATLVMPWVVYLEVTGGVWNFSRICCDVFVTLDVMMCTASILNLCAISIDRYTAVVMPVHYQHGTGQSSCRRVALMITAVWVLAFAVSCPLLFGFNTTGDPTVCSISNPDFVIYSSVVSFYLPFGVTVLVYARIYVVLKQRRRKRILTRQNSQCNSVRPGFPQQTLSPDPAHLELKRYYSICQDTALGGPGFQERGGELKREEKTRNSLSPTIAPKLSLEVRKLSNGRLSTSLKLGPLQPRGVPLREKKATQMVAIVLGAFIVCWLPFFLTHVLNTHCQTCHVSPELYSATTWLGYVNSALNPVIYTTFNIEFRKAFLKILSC
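Cells plated overnight at 1500 cells/well, then exposed to library compounds with dopamine controls for 90 minutes at 37 degrees C. DiscoveRx reagent added for 30–60 minutes at room temperature; luminescence read, quantitative HTS format.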
DRD3 agonist = activates the human D3 dopamine receptor | D3R DiscoveRx beta-arrestin cells, luminescence, 90 min | max activation, % | 410,000 compounds, 0.58% hits | AID 652048; in the data active means max activation above about 30%; further: 0% is about no effect
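Agonist mode: compounds and dopamine controls were applied to plated cells for 90 min at 37 degrees C after an overnight attachment at 1500 cells/well. Luminescent read-out followed 30 - 60 minutes at room temperature with DiscoveRx detection reagent.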
GLP-1R agonist = agonists of human GLP-1 receptor | HEK293 GLP-1R CRE-luciferase, luminescence, 4-6 h; cells express a hypersensitive GLP-1R form | Potency, µM (doses to about 45.6 µM), for inactives: top-dose activation, actives largely listed as activators | 380,000 compounds, 0.007% hits | AID 624172; further: potency means the concentration at half of the fitted maximal effect; % of control where 0% means no effect
Active calls of the source: *; ? = inconclusive; . = no result shown. Unless noted, the call rests on the fitted dose curve; in most records, active means well fitted curve in the direction sought with a large enough effect; inconclusive means small, poorly fitted or top-dose-only effect, or another doubt; inactive means no such curve, though single readings can be large; an effect the other way counts as inactive or inconclusive.

SMILES	HEK293 tox	GLP-1R inv ag	ClpP mod	DRD3 antagonist	DRD3 agonist	GLP-1R agonist
O=C(Nc1cccc(Cl)c1)C1CCCCC1	6%	3%	1%	-16	-5	17%
O=C(NN=Cc1ccc2c(c1)CCC2)c1cccc([N+](=O)[O-])c1	-19%	-2%	2%	-30	-4	5%
Cc1ccc(N2C(=O)N3[C@H](c4ccc(Cl)cc4)[C@@H]4C(=O)N(C5CCCCC5)C(=O)[C@@H]4[C@]3(Cc3ccccc3)C2=O)cc1	-2%	?	1%	9	-14	-2%
Cc1ccccc1C(=O)Nc1cccc(C(=O)OCc2cc(=O)n3c4c(sc3n2)CCCC4)c1	-10%	3%	?	.	-14	.
Cc1ccc(Nc2cc(C)nc3ccccc23)c(C)c1	-61%	10µM*	-1%	25	1	6%
Cc1cc(-c2nc3ccccc3s2)ccc1N	19%	7.9µM*	?	-6	-8	-16%
Cc1ccc(S(=O)(=O)N2CCCCC2)cc1C(=O)N(CCc1ccccc1)Cc1ccccc1	10%	4.5µM*	-1%	-27	-20	-6%
CC(C)(C)NC(=O)C1(C)CCC(=O)N1C1CCN(Cc2ccccc2)CC1 (stereo unspecified)	-2%	34%	-3%	16	-2	0%
CC(C)(C)c1ccc(NC(=O)NC2CCCc3ccccc32)cc1 (stereo unspecified)	-15%	3.2µM*	0%	-19	4	6%
Cc1[nH]c2ccccc2c1Cc1nnc(SCc2ccccc2)o1	-25%	11µM*	-1%	?	4	9%
Cc1cccc(/C=C/c2onc(C)c2S(=O)(=O)N2CCC(C(=O)N3CCCCCC3)CC2)c1	-3%	2.8µM*	.	-20	-12	-4%
C=C[C@@H]1c2cc(C)ccc2N(S(=O)(=O)c2ccc(C)cc2)[C@H](c2ccc(C(C)(F)F)cc2)C1(C#N)C#N	.	.	0%	.	.	.
COc1ccccc1NS(=O)(=O)c1cc(C(=O)N2CCCC2)ccc1C	-1%	-11%	1%	-2	-2	4%
C1=CC2=NC34CCCCC3CC3=C(CCCC3)N4C2=CC1=NC1CCCCC1 (stereo unspecified)	?	10µM*	0%	-19	-12	-6%
COc1cc(/C=C2\SC(=S)N(C(Cc3ccccc3)C(=O)O)C2=O)ccc1O (stereo unspecified)	10µM*	-4%	1%	-27	-5	-4%
CCOc1ccc2nc(C)cc(Nc3ccccc3OCC)c2c1	-33%	?	-5%	.	-17	.
CCCOc1ccc(CNC(=O)c2ccc3c(c2)N(CC)CCS3)cc1	4%	?	4%	-65*	-14	-7%
Cc1nc(N2CCC(C)CC2)c2c(C)c(C(=O)Nc3ccccc3C(F)(F)F)sc2n1	6%	0%	?	77	31*	2%
N#CCCN(Cc1ccccc1)C(C(=O)NC1CCCCC1)c1ccnc2ccccc12 (stereo unspecified)	-13%	?	-2%	2	-2	-5%
CC(C)CCn1c(=O)c2ccccc2n2c(CN3CCOCC3)nnc12	3%	67%	.	-54*	-8	3%
CCn1cc(/C=N/NS(=O)(=O)c2ccc(OC)cc2)c(C)n1	19%	1%	32µM*	14	0	-7%
Cc1cccc(OC(C)c2ccnc3nc(/N=C/N(C)C)nn23)c1 (stereo unspecified)	6%	-7%	28µM*	-18	-7	11%
O=c1[nH][nH]c2c1[C@H](c1ccc(F)cc1)O[C@H](CCc1ccccc1)C2	5%	?	-1%	-21	2	-4%
COc1ccccc1Nc1nc2ccc(C)cc2cc1C#N	-4%	8%	25µM*	14	3	1%
CCOC(=O)c1c(NC(=O)/C=C/c2ccc(OCC)cc2)sc2c1CCCC2	-11%	7%	1%	.	5	-6%
CCc1ccc(C=O)cc1	.	.	-5%	.	.	.
CCc1ccccc1NC(=O)CN1C(=O)c2ccccc2Sc2ncccc21	-8%	-3%	-4%	.	-10	1%
